# Source: publication PMC7862700, “An all-to-all approach to the identification of sequence-specific readers for epigenetic DNA modifications on cytosine”
# Legend:
# Assay in all cases: DAPPL (digital affinity profiling via proximity ligation, sequencing); 10 mM Tris-HCl pH 7.5, 50 mM NaCl, 1 mM DTT, 4% glycerol, room temperature, 30 min; GST-TFs on glutathione beads, 16-mer random dsDNA library, 0.1% formaldehyde crosslink after washing; high values mean tight binding
# [1] = target: T1, FLI1 (Homo sapiens, UniProt Q01543 1-452); details: protein: recombinant; tags: N-terminal GST; dsDNA, one strand shown
# T1 sequence: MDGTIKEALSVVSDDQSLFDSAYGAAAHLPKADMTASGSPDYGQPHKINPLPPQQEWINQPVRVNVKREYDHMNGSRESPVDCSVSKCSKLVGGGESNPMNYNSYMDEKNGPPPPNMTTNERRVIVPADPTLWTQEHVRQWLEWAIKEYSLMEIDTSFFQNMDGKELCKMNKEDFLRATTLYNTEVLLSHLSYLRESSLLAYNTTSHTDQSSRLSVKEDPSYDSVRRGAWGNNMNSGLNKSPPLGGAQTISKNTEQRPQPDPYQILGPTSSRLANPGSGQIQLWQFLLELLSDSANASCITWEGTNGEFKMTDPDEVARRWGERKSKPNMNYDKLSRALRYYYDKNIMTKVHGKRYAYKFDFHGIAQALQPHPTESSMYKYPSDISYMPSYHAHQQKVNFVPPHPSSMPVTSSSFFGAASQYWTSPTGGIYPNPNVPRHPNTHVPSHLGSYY
# Summary of the method: (§1)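 Pools of DNA-barcoded human transcription factors, expressed in yeast as GST fusions on glutathione beads and combined with a tag-only sample, were incubated with 200 nmole of a 16-mer random double-stranded DNA library. Incubation took 30 min at room temperature in Tris/NaCl/DTT/glycerol buffer and was followed by washing, 0.1% formaldehyde crosslinking, proximity ligation (BsaI/T4 ligase, 1 h, 37 °C), PCR amplification and sequencing on an Illumina NextSeq500. Binding signal is the ratio of a hexamer's read frequency for a factor to its frequency for the tag-only sample.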
# [2] = target: T2, ELK1 (Homo sapiens, UniProt P19419 1-428); details: protein: recombinant; tags: N-terminal GST; dsDNA, one strand shown
# T2 sequence: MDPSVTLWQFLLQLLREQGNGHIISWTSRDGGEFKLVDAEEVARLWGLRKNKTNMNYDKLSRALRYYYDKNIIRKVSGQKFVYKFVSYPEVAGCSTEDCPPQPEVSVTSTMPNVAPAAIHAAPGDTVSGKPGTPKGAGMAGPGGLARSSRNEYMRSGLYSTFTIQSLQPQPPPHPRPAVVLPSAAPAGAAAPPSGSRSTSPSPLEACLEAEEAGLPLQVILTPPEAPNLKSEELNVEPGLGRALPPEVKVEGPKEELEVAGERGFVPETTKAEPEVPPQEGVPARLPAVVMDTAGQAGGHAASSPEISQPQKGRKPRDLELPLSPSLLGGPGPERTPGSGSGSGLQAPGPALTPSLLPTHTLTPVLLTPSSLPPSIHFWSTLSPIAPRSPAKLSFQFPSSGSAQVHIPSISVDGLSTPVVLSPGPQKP
# Summary of the method: as §1
# [3] = target: T3, GABPA (Homo sapiens, UniProt Q06546 1-454); details: protein: recombinant; tags: N-terminal GST; dsDNA, one strand shown
# T3 sequence: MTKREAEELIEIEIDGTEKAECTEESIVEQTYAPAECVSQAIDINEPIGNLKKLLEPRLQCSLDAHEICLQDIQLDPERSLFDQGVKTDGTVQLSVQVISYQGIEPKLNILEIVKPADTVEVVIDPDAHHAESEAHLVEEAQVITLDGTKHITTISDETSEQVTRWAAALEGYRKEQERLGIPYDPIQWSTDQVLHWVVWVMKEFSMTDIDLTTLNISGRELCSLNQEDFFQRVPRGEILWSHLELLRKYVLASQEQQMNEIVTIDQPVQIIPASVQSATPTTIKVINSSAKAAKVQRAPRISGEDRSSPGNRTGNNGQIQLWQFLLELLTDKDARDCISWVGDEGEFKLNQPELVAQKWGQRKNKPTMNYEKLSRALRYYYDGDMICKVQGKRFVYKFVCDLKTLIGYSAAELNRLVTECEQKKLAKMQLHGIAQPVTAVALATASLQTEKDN
# Summary of the method: as §1
# [4] = target: T4, ERG (Homo sapiens, UniProt P11308 1-479); details: protein: recombinant; tags: N-terminal GST; dsDNA, one strand shown
# T4 sequence: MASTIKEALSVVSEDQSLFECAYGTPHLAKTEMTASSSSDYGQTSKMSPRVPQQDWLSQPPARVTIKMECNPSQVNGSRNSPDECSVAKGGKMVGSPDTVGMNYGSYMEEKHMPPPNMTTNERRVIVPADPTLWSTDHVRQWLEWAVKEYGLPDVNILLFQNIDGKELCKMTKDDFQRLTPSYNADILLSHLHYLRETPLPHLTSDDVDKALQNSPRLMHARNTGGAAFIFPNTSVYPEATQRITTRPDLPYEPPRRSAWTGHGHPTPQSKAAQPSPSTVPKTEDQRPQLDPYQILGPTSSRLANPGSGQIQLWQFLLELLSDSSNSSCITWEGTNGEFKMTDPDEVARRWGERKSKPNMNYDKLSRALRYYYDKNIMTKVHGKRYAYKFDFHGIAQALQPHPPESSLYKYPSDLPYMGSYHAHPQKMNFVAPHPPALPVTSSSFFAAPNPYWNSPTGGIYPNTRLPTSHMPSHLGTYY
# Summary of the method: as §1
# [5] = target: ELF1 (Homo sapiens, UniProt P32519 1-619); details: protein: recombinant; tags: N-terminal GST; dsDNA, one strand shown
# ELF1, sequence (P32519 whole entry): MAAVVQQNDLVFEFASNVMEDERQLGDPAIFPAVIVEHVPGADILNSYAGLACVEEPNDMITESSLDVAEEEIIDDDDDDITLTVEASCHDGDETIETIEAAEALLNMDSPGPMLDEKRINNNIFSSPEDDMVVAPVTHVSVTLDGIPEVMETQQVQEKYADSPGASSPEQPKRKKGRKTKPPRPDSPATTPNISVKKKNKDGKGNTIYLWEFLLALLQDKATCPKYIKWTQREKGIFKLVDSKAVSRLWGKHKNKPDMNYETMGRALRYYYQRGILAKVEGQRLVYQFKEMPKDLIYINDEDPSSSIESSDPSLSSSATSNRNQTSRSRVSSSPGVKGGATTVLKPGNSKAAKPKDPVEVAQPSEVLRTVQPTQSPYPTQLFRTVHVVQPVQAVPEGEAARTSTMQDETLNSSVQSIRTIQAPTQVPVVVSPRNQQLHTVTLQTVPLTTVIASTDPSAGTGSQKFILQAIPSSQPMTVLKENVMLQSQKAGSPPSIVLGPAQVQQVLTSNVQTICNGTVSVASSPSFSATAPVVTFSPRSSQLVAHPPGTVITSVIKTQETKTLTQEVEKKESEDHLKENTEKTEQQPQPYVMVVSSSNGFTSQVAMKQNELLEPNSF
# Summary of the method: as §1
# [6] = target: T5, EHF (Homo sapiens, UniProt Q9NZC4 1-300); details: protein: recombinant; tags: N-terminal GST; dsDNA, one strand shown
# T5 sequence: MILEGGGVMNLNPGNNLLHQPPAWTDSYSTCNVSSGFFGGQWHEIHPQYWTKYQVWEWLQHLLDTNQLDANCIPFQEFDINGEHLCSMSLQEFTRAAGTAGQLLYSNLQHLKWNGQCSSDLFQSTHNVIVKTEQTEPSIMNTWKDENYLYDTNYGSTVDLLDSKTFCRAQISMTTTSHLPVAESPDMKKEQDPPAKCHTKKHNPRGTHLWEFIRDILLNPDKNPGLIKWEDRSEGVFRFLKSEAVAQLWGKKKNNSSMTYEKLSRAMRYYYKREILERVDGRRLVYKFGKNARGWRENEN
# Summary of the method: as §1
# [7] = target: SPI1 (Homo sapiens, UniProt P17947 1-270); details: protein: recombinant; tags: N-terminal GST; dsDNA, one strand shown
# Summary of the method: as §1
# [8] = target: SPIB (Homo sapiens, UniProt Q01892 1-262); details: protein: recombinant; tags: N-terminal GST; dsDNA, one strand shown
# SPIB, sequence (Q01892 whole entry): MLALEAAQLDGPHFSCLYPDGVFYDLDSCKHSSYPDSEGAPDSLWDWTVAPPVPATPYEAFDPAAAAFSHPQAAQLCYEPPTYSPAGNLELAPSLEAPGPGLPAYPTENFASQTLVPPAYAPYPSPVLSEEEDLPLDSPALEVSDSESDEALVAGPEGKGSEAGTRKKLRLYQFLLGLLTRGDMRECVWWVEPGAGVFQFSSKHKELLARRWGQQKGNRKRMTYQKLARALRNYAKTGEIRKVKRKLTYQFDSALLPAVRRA
# Summary of the method: as §1
# [9] = target: T6, ELK3 (Homo sapiens, UniProt P41970 1-407); details: protein: recombinant; tags: N-terminal GST; dsDNA, one strand shown
# T6 sequence: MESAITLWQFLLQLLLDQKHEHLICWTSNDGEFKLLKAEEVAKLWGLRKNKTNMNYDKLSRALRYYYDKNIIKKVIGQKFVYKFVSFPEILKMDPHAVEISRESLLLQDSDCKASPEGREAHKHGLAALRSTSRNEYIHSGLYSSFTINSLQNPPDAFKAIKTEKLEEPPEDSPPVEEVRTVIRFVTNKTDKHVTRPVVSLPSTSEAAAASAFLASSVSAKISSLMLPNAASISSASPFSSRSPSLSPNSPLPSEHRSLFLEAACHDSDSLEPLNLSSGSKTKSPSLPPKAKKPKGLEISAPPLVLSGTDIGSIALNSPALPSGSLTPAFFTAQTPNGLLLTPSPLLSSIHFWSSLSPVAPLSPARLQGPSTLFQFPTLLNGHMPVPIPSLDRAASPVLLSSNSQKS
# Summary of the method: as §1
# [10] = target: T7, FEV (Homo sapiens, UniProt Q99581 1-238); details: protein: recombinant; tags: N-terminal GST; dsDNA, one strand shown
# T7 sequence: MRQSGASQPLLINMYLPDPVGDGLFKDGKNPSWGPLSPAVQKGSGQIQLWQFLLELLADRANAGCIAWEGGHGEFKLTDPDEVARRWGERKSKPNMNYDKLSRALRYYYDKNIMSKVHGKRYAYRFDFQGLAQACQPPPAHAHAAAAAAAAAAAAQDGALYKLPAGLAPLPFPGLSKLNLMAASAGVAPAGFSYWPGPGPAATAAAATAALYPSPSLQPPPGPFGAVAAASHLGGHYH
# Summary of the method: as §1
# [11] = target: ETV5 (Homo sapiens, UniProt P41161 1-510); details: protein: recombinant; tags: N-terminal GST; dsDNA, one strand shown
# ETV5, sequence (P41161 whole entry): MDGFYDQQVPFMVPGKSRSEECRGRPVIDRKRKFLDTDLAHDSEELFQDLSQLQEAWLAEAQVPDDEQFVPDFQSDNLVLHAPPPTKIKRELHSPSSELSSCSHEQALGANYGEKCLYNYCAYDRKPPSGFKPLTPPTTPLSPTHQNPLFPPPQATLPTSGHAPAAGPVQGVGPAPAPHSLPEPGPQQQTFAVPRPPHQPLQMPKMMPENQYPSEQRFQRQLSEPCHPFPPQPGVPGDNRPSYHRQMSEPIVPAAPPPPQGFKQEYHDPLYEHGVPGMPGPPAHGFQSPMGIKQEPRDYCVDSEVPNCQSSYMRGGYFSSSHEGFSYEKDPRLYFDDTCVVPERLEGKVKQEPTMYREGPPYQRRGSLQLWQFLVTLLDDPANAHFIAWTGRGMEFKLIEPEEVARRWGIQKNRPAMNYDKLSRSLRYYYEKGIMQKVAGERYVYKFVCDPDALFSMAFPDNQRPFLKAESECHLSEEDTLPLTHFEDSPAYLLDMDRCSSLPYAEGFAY
# Summary of the method: as §1
# [12] = target: HSF1 (Homo sapiens, UniProt Q00613 1-529); details: protein: recombinant; tags: N-terminal GST; chain copies: 3; dsDNA, one strand shown
# HSF1, sequence (Q00613 whole entry): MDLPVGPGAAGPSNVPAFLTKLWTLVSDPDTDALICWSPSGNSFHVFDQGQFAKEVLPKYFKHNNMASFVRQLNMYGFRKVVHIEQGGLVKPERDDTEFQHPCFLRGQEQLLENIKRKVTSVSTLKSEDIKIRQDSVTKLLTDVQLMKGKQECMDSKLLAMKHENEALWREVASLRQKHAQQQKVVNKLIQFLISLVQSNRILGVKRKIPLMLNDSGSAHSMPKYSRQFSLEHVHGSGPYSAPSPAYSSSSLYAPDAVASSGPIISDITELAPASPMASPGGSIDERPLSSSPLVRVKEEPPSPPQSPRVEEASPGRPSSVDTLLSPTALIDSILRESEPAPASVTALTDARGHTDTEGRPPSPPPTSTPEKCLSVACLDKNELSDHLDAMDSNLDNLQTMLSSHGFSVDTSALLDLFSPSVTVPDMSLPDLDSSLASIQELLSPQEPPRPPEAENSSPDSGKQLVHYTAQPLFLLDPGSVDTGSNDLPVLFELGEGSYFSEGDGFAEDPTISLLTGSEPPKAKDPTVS
# Summary of the method: as §1
# [13] = target: T8, SPIC (Homo sapiens, UniProt Q8N5J4 1-248); details: protein: recombinant; tags: N-terminal GST; dsDNA, one strand shown
# T8 sequence: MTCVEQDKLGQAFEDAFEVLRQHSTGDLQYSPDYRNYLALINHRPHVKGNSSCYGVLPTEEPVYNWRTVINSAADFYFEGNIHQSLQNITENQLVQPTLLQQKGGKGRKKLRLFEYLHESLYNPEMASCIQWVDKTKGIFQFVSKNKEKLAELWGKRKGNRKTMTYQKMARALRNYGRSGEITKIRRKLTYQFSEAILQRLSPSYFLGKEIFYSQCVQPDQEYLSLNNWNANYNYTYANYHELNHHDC
# Summary of the method: as §1
# [14] = target: ELF4 (Homo sapiens, UniProt Q99607 1-663); details: protein: recombinant; tags: N-terminal GST; dsDNA, one strand shown
# ELF4, sequence (Q99607 whole entry): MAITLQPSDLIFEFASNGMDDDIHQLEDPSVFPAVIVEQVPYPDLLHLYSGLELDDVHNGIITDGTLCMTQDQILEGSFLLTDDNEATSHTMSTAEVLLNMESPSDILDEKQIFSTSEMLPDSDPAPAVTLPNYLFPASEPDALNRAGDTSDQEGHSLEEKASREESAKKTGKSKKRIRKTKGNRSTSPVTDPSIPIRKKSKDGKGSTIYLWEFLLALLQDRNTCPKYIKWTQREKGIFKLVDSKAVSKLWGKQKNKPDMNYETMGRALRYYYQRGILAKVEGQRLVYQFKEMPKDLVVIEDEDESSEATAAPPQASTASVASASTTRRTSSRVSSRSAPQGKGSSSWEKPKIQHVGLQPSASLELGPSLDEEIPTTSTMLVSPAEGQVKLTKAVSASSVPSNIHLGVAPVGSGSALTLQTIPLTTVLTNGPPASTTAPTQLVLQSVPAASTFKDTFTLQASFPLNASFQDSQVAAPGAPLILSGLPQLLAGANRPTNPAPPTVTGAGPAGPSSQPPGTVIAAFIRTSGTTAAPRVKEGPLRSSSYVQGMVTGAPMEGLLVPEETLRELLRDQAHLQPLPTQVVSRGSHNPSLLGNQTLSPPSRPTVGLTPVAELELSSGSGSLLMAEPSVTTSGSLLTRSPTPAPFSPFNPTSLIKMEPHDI
# Summary of the method: as §1
# [15] = target: T9, ELK4 (Homo sapiens, UniProt P28324-2 1-405); details: protein: recombinant; tags: N-terminal GST; dsDNA, one strand shown
# T9 sequence: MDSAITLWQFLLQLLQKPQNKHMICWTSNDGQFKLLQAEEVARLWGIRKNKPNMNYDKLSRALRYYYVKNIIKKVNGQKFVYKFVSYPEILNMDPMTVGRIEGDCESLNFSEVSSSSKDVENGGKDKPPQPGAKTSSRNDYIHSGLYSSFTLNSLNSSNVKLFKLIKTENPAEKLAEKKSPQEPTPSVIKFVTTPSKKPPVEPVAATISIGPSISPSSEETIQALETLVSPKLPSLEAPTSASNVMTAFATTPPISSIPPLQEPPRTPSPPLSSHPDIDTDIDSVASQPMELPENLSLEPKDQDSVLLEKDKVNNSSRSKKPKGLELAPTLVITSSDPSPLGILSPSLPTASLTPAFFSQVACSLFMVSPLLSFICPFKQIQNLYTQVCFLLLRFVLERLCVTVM
# Summary of the method: as §1
# [16] = target: T10, ETV2 (Homo sapiens, UniProt O00321 1-342); details: protein: recombinant; tags: N-terminal GST; dsDNA, one strand shown
# T10 sequence: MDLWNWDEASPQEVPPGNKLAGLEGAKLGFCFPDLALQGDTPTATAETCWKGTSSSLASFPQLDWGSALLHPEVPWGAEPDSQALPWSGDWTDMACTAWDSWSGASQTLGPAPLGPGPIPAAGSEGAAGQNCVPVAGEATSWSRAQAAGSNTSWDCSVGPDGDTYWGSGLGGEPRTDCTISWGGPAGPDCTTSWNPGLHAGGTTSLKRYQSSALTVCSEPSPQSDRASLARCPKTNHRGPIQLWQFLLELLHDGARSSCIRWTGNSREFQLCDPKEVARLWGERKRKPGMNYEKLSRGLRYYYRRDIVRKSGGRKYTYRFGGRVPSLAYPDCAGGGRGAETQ
# Summary of the method: as §1
# [17] = target: T11, ELF3 (Homo sapiens, UniProt P78545 1-371); details: protein: recombinant; tags: N-terminal GST; dsDNA, one strand shown
# T11 sequence: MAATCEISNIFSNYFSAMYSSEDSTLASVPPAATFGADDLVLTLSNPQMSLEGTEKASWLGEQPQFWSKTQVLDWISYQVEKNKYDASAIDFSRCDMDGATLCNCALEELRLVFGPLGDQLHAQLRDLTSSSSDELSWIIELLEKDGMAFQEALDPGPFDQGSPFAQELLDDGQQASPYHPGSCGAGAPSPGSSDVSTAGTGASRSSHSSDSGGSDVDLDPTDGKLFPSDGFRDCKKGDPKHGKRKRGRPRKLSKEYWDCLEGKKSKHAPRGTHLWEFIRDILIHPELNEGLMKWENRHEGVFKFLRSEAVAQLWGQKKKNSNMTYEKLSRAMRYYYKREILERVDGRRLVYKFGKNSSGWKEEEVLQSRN
# Summary of the method: as §1
# [18] = target: CRX (Homo sapiens, UniProt O43186 1-299); details: protein: recombinant; tags: N-terminal GST; dsDNA, one strand shown
# CRX, sequence (O43186 whole entry): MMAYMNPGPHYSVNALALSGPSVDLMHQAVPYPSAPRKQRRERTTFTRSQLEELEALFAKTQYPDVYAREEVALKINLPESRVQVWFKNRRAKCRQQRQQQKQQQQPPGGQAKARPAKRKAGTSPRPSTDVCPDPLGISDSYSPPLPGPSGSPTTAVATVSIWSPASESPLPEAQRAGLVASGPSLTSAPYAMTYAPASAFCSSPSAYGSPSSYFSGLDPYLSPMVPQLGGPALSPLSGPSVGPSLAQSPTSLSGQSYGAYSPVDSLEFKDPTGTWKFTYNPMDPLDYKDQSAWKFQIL
# Summary of the method: as §1
# [19] = target: ETV1 (Homo sapiens, UniProt P50549 1-477); details: protein: recombinant; tags: N-terminal GST; dsDNA, one strand shown
# ETV1, sequence (P50549 whole entry): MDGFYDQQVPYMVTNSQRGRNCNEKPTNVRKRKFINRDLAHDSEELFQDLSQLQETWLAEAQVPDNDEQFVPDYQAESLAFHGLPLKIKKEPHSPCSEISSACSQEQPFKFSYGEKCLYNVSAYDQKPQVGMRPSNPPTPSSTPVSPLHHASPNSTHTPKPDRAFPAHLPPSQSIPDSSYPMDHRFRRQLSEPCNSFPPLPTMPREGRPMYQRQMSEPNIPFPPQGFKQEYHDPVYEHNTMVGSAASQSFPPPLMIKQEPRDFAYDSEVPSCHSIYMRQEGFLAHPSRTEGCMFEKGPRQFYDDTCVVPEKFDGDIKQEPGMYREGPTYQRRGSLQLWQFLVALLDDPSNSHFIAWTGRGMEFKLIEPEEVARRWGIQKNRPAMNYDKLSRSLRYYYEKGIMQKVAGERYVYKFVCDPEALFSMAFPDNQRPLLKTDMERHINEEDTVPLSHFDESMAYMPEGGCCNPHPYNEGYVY
# Summary of the method: as §1
sequence,measurement,setting,value
TTAAAC,binding signal,[1],"1.22 fold enrichment (6-mer frequency, TF over GST control)"
same,binding signal,[2],"1.18 fold enrichment (6-mer frequency, TF over GST control)"
same,binding signal,[3],"1.2 fold enrichment (6-mer frequency, TF over GST control)"
same,binding signal,[4],"1.25 fold enrichment (6-mer frequency, TF over GST control)"
same,binding signal,[5],"1.23 fold enrichment (6-mer frequency, TF over GST control)"
same,binding signal,[6],"1.26 fold enrichment (6-mer frequency, TF over GST control)"
same,binding signal,[7],"1.24 fold enrichment (6-mer frequency, TF over GST control)"
same,binding signal,[8],"1.26 fold enrichment (6-mer frequency, TF over GST control)"
same,binding signal,[9],"1.31 fold enrichment (6-mer frequency, TF over GST control)"
same,binding signal,[10],"1.21 fold enrichment (6-mer frequency, TF over GST control)"
same,binding signal,[11],"1.29 fold enrichment (6-mer frequency, TF over GST control)"
same,binding signal,[12],"1.7 fold enrichment (6-mer frequency, TF over GST control)"
same,binding signal,[13],"1.05 fold enrichment (6-mer frequency, TF over GST control)"
same,binding signal,[14],"1.21 fold enrichment (6-mer frequency, TF over GST control)"
same,binding signal,[15],"1.26 fold enrichment (6-mer frequency, TF over GST control)"
same,binding signal,[16],"1.26 fold enrichment (6-mer frequency, TF over GST control)"
same,binding signal,[17],"1.19 fold enrichment (6-mer frequency, TF over GST control)"
same,binding signal,[18],"2.58 fold enrichment (6-mer frequency, TF over GST control)"
same,binding signal,[19],"1.24 fold enrichment (6-mer frequency, TF over GST control)"
